{"source": "ChEMBL document CHEMBL3433997", "about": "“St. Jude Leishmania screening dataset” (2016)", "data": [{"target": "Glucose transporter (Leishmania mexicana) (UniProt O61059)", "assay": "ST_JUDE_LEISH: Cytotoxicity at 2uM final concentration against transgenic Leishmania Mexicana promastigotes LmGT2 that are glucose transport deficient and complemented with the L. Mexicana glucose transporter 2. Activity is measured by DNA content using SYBR green in vitro", "type": "functional", "units": {"inhibition": "%"}, "values": [{"molecule": "CC(C)COc1ccc(Cl)cc1Cc1nc(-c2nc3cccc(CN4CCN(C)CC4)c3[nH]2)cs1", "inhibition": 0.67}, {"molecule": "Cc1cccc2nc(-c3cccc(-c4ccc(NC(=O)c5ccoc5)cc4)c3)[nH]c12", "inhibition": -1.09}, {"molecule": "Cc1cccc2nc(-c3ccc(-c4ccc(CN5CCN(CCO)CC5)cc4)cc3)[nH]c12", "inhibition": 17.5}, {"molecule": "CCCCCCN(C(=O)OCc1ccccc1)C1CCN(C(=O)OC(C)(C)C)CC1C(=O)OCC", "note": "(centres undefined)", "inhibition": 7.27}, {"molecule": "COc1cccc(C(=O)Nc2nc3c(s2)CCN(Cc2ccccc2N2CCNCC2)CC3)c1", "inhibition": 10.7}, {"molecule": "CN(C)Cc1ccc2nc(-c3cccc(Cc4cc(Cl)ccc4OCc4ccc(Cl)cc4F)n3)[nH]c2c1", "inhibition": -1.22}, {"molecule": "Cc1cccc2nc(-c3ccc(-c4ccc(CNCc5ccc(S(C)(=O)=O)cc5)cc4)cc3)[nH]c12", "inhibition": 7.88}, {"molecule": "Cc1ccc(NC(C)C(=O)Nc2ccccc2)cc1S(=O)(=O)N1CCCCCC1", "note": "(centres undefined)", "inhibition": 9.12}, {"molecule": "Cc1cnc(NCC2CCCCC2)nc1NCC(=O)Nc1ccccc1", "inhibition": 6.18}, {"molecule": "Oc1ccccc1CNCc1ccc(-c2cnc(N3CCCC(c4ccccc4)C3)nc2)cc1", "note": "(centres undefined)", "inhibition": 9.12}, {"molecule": "Cc1noc(C)c1-c1cccc(CNCc2cccc(-c3ccc(-c4nc5cccc(C)c5[nH]4)cc3)c2)c1", "inhibition": 0.96}, {"molecule": "CC(C)C[C@@H](CNC[C@H](CC(C)C)NC(=O)OC(C)(C)C)NC(=O)OC(C)(C)C", "inhibition": -0.19}, {"molecule": "CCc1cc(-c2onc(C(F)(F)F)c2-c2ccccc2)c(O)cc1OC", "inhibition": 7.43}, {"molecule": "COc1cc2cc(-c3nc4ccccc4[nH]3)c(N)nc2cc1OC", "inhibition": 67.3}, {"molecule": "O=C(Nc1ccc2c(c1)CCN2C1CCN(Cc2cccc(C(F)(F)F)c2)C1)c1ccco1", "note": "(centres undefined)", "inhibition": -0.47}, {"molecule": "COc1ccc(NS(=O)(=O)c2ccc(C(=O)Nc3ccc(C(F)(F)F)cc3)cc2)cc1N1CCN(CC2CC2)CC1", "inhibition": -7.4}, {"molecule": "O=C(c1cccc(-c2ccc(-c3nc4cc(F)ccc4[nH]3)s2)c1)N1CCCCC1CN1CCC(O)C1", "note": "(centres undefined)", "inhibition": 1.75}, {"molecule": "COc1ccc2nccc([C@@H](O)CN3CCC(NCCNc4ccccn4)CC3)c2c1", "inhibition": 6.24}, {"molecule": "O=C(Nc1ccc(F)cc1)N1CCCN(c2ccnc3cc(Cl)ccc23)CC1", "inhibition": 1.11}, {"molecule": "CCCCCCCCCCS(=O)(=O)N[C@H](COCc1cccc(Oc2ccccc2)c1)COP(=O)(O)OC", "inhibition": -1.2}, {"molecule": "c1cc(CN2CCN(c3ccncc3)CC2)cc(-c2ccc(-c3nc4ccccc4[nH]3)s2)c1", "inhibition": 2.03}, {"molecule": "CCNCCCC(C)Nc1ccnc2cc(Cl)ccc12", "note": "(centres undefined)", "inhibition": -2.34}, {"molecule": "COc1ccc(-c2cnc3ccc(NC4CCC(O)CC4)nn23)cn1", "note": "(centres undefined)", "inhibition": 0.93}, {"molecule": "COc1cc2c(cc1OC)CN(c1cc(N)c3cc(OC)c(OC)cc3n1)CC2", "inhibition": -1.39}, {"molecule": "O=C(Nc1cc(Cl)ccc1O)c1cnn2c(C(F)(F)F)cc(-c3cccs3)nc12", "inhibition": 3.63}, {"molecule": "C=CCC(C(=O)Nc1ccnc2ccc(OC)cc12)C1CCN(CCCCCCC)CC1", "note": "(centres undefined)", "inhibition": 0.87}, {"molecule": "CC(C)c1sc(N2CCN(C)CC2)nc1C(=O)NCCc1ccc(Cl)c(Cl)c1", "inhibition": 2.34}, {"molecule": "Nc1ccc(-c2ccc(NC(=O)Nc3cc(C(F)(F)F)ccc3F)cc2)cn1", "inhibition": 2.2}, {"molecule": "CC1(C)N=C(N)N=C(N)N1c1ccc(Br)cc1", "inhibition": 3.63}, {"molecule": "Oc1ccc(CCCNc2nc(NCc3cccc4ccccc34)nc(N3CCCNCC3)n2)cc1", "inhibition": 1.52}, {"molecule": "Cc1cc(OCCCNc2nc(NCCc3ccc(O)cc3)nc(N3CCNCC3)n2)c(Cl)c(C)c1Cl", "inhibition": 0.27}, {"molecule": "O=C(c1cccc(-c2noc(C(F)(F)F)n2)c1)N1CCN(C(=O)c2ccc3cc[nH]c3c2)CC1", "inhibition": -1.68}, {"molecule": "CO/C(=C\\C=C/c1cc2cc(Cl)c(Cl)cc2[nH]1)C(=O)NC1CC(C)(C)N(C)C(C)(C)C1", "inhibition": 5.19}, {"molecule": "CN(C)CCN(C)Cc1ccc(-c2ccc(NC(=O)c3ccc(Cl)cc3)cc2)cc1", "inhibition": 7.17}, {"molecule": "CCCCCCn1c2c(c(=N)c3c1CCC3)CCCC2", "inhibition": 66.2}, {"molecule": "CN(CCCCNC(=O)c1ccc(-c2ccccc2)cc1)C1CCc2c(O)cccc2C1", "note": "(centres undefined)", "inhibition": 1.18}, {"molecule": "N=C(NCCc1ccc(Cl)c(Cl)c1)c1ccc2ccccc2c1", "inhibition": -2.5}, {"molecule": "O=C(Cc1ccc(Cl)cc1)Nc1cc(Cl)ccc1Cn1cnc(N2CCNCC2)cc1=O", "inhibition": 2.2}, {"molecule": "Cc1ccc(-n2nc3ccc(NC(=O)c4ccc([N+](=O)[O-])o4)cc3n2)cc1C", "inhibition": 40.3}]}]}
